Records with an inconclusive call do not appear. Activity calls are given as the source filed them. The call rests on the fitted dose curve; in most records, active means well fitted curve in the direction sought with a large enough effect; inconclusive means small, poorly fitted or top-dose-only effect, or another doubt; inactive means no such curve, though single readings can be large; an effect the other way counts as inactive or inconclusive.

One test concerns MCC-13. Description: qHTS assay to identify novel small-molecules to repurpose for Merkel cell carcinoma treatment (AID 1296009). Further: nearly all actives have a fitted effect of over 60% in size. Further: potency means the concentration at half of the fitted maximal effect. The note with it: MCC and control cell lines, CellTiter-Glo viability, 72 h; series mostly up to 46 µM. In outline:
(§1)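 Dose-response viability screen; 72 hr exposure at 37 degree celsius; CellTiter-Glo added, 10 min room temperature, luminescence read; RLUs scaled between no-cell and DMSO wells.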
On the technique in general: qHTS replaces the single test concentration by a dilution series.

A further test deals with MCC-26. The description is as above. As to conditions: MCC and control cell lines, CellTiter-Glo viability, 72 h; series mostly up to 46 µM. In outline: as §1
In a further test the test system is MKL-1. The description is as above. As to conditions: MCC and control cell lines, CellTiter-Glo viability, 72 h; series mostly up to 46 µM. In outline:
as §1
Background: Cellular ATP, detected with luciferase, serves as a proxy for viable cell number.

The next test deals with MKL-2. Described as above. As to conditions: MCC and control cell lines, CellTiter-Glo viability, 72 h; series mostly up to 46 µM. Put shortly:
as §1

For a further test, the system named is UISO. Described as above. The note with it: MCC and control cell lines, CellTiter-Glo viability, 72 h; series mostly up to 46 µM. In outline:
as §1

A further test relates to WaGa. Described as above. As to conditions: MCC and control cell lines, CellTiter-Glo viability, 72 h; series mostly up to 46 µM. Put shortly: as §1
Another test has as its system NIH3T3. The test is described as above. The note with it: MCC and control cell lines, CellTiter-Glo viability, 72 h; at 44.8 µM (top of the series) unless noted. Put shortly: as §1
A further test concerns C33A. In words: Primary qHTS to identify gynecologic anti-cancer compounds using libraries of approved drugs and bioactive compounds (AID 1345084). Further: nearly all actives have a fitted effect of over 55% in size. As to conditions: Gynecologic cancer cell panel viability, ATPlite luminescence, 48 h; series mostly up to 57.5 µM. Put shortly:
(§2)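 Cell viability after 48 h drug treatment, ATPlite luminescence readout; five doses.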

For another test, the system named is CASKI. The description is as above. As to conditions: Gynecologic cancer cell panel viability, ATPlite luminescence, 48 h; series mostly up to 57.5 µM. In outline: as §2

Regarding `CC(=O)O[C@H]1C[C@@H]2CC[C@H]3[C@H]4C[C@H]([N+]5(C)CCCCC5)[C@@H](OC(C)=O)[C@@]4(C)CC[C@@H]3[C@@]2(C)C[C@H]1N1CCCCC1`, the Potency entry with MCC-13, with MCC-26, in the test on MKL-1, in the test with MKL-2, in the test on UISO and in the test with WaGa was “inactive” each time.

In the case of `Nc1nc2c(c(=O)[nH]1)N(C=O)[C@H](CNc1ccc(C(=O)N[C@@H](CCC(=O)O)C(=O)O)cc1)CN2`, the Potency result in the test with MCC-13, in the test on MCC-26, with MKL-1, with MKL-2, with UISO and in the test with WaGa was “inactive” in each case. For the same compound, the outcome in the test with NIH3T3 was inactive.

`O=C(C=CC=Cc1ccc2c(c1)OCO2)N1CCCCC1`: the Potency result in the test with MCC-13, with MCC-26, in the test with MKL-1, in the test on MKL-2, in the test with UISO and in the test with WaGa was “inactive” throughout. Besides, in the test on NIH3T3, the outcome was inactive.

Consider `CC[C@H]1OC(=O)[C@H](C)[C@@H](O[C@H]2C[C@@](C)(OC)[C@@H](O)[C@H](C)O2)[C@H](C)[C@@H](O[C@@H]2O[C@H](C)C[C@H](N(C)C)[C@@H]2O)[C@](C)(OC)C[C@@H](C)C(=O)[C@H](C)[C@@H](O)[C@]1(C)O`, for which the Potency entry with MCC-13, in the test with MCC-26, in the test on MKL-1, in the test with MKL-2, with UISO and with WaGa was “inactive” throughout. Besides, the compound was called inactive in the test on NIH3T3.

For `COc1ccc(CCC(=O)c2c(O)cc(O[C@@H]3O[C@H](CO)[C@@H](O)[C@H](O)[C@@H]3O[C@@H]3O[C@@H](C)[C@H](O)[C@@H](O)[C@@H]3O)cc2O)cc1O`, the Potency entry with MCC-13, in the test on MCC-26, in the test with MKL-1, in the test on MKL-2, in the test on UISO and with WaGa was “inactive” throughout. For the same compound, the compound was called inactive with NIH3T3.

In the case of `OCc1ccccc1O[C@@H]1O[C@H](CO)[C@H](O)[C@H](O)[C@H]1O`, the Potency entry with MCC-13, in the test with MCC-26, in the test with MKL-1, with MKL-2, in the test with UISO and with WaGa was “inactive” throughout. Further, in the test on NIH3T3, the compound was called inactive.

Turning to `CCN(CC)CCNC(=O)c1c(C)[nH]c(C=C2C(=O)Nc3ccc(F)cc32)c1C`, the Potency is 42.9 µM (active) in the test on MCC-13; 38.2 µM (active) in the test with MCC-26; 12.1 µM (active) in the test with MKL-1; 15.2 µM (active) in the test with MKL-2; 6.05 µM (active) with UISO; 13.6 µM (active) in the test with WaGa.

As for `Cc1cn([C@@H]2O[C@H](CO)[C@@H](O)[C@H]2F)c(=O)[nH]c1=O`, the Potency result in the test with MCC-13, in the test on MCC-26, in the test on MKL-1, in the test with MKL-2, with UISO and in the test with WaGa was “inactive” throughout. Besides, the Potency entry with C33A and in the test on CASKI was “inactive” in each case. Further, the compound was called inactive with NIH3T3.

On to `C[C@]12C=CC(=O)N[C@@H]1CC[C@H]1[C@H]3CC[C@@H](C(=O)Nc4cc(C(F)(F)F)ccc4C(F)(F)F)[C@@]3(C)CC[C@@H]12`, for which the Potency result in the test with MCC-13, in the test on MCC-26, with MKL-1, with MKL-2, in the test on UISO and in the test with WaGa was “inactive” throughout. For the same compound, the compound was classed as inactive in the test with NIH3T3.

Take `CC(=O)O[C@H]1C[C@@H]2CC[C@H]3[C@H]4C[C@H]([N+]5(C)CCCCC5)[C@@H](OC(C)=O)[C@@]4(C)CC[C@@H]3[C@@]2(C)C[C@H]1[N+]1(C)CCCCC1`: the Potency result in the test with MCC-13, with MCC-26, with MKL-1, in the test with MKL-2, in the test on UISO and in the test with WaGa was “inactive” each time.

In the case of `O=[N+]([O-])c1cn2c(n1)OC[C@@H](OCc1ccc(OC(F)(F)F)cc1)C2`, the Potency result in the test on MCC-13, with MCC-26, in the test on MKL-1, with MKL-2, in the test on UISO and in the test with WaGa was “inactive” each time.

On to `O=C(Nc1ccc(Oc2ccnc3[nH]ccc23)c(F)c1)c1cccn(-c2ccc(F)cc2)c1=O`, for which the Potency entry in the test on MCC-13, in the test on MCC-26, in the test on MKL-1, in the test on MKL-2, in the test with UISO and with WaGa was “inactive” throughout. The Potency result in the test with C33A and in the test with CASKI was “inactive” each time. Besides, the result with NIH3T3 was inactive.

As to `CC(=O)N[C@H]1[C@@H]([C@H](O)[C@H](O)CO)OC(C(=O)O)=C[C@@H]1N=C(N)N`, the Potency entry in the test on MCC-13, in the test on MCC-26, with MKL-1, with MKL-2, in the test on UISO and in the test with WaGa was “inactive” each time.

In the case of `Cc1ccc(O)c(C(CCN(C(C)C)C(C)C)c2ccccc2)c1` (stereo not given), the Potency entry with MCC-13, in the test on MCC-26, with MKL-1, with MKL-2, with UISO and with WaGa was “inactive” in each case. Further, the outcome in the test on NIH3T3 was inactive.

In the case of `CC1(C)[C@H](O[C@H]2O[C@H](C(=O)O)[C@@H](O)[C@H](O)[C@H]2O[C@@H]2O[C@H](C(=O)O)[C@@H](O)[C@H](O)[C@H]2O)CC[C@@]2(C)[C@H]1CC[C@]1(C)[C@H]2C(=O)C=C2[C@H]3C[C@@](C)(C(=O)O)CC[C@]3(C)CC[C@]21C`, the Potency result in the test with MCC-13, in the test with MCC-26, in the test on MKL-1, with MKL-2, with UISO and in the test on WaGa was “inactive” each time. Moreover, the compound was classed as inactive in the test on NIH3T3.

For `O=C(O)[C@H](CC(=O)N1C[C@@H]2CCCC[C@H]2C1)Cc1ccccc1`, the Potency entry with MCC-13, in the test on MCC-26, with MKL-1, in the test with MKL-2, with UISO and in the test with WaGa was “inactive” in each case. In addition, the outcome with NIH3T3 was inactive.

With `NC(=O)c1cccc(-c2cccc(OC(=O)NC3CCCCC3)c2)c1`, the Potency entry in the test with MCC-13, in the test on MCC-26, in the test with MKL-1, in the test on MKL-2, in the test with UISO and with WaGa was “inactive” throughout. For the same compound, the compound was called inactive in the test on NIH3T3.

In the case of `CC(C)(O)[C@H]1CC[C@@](C)([C@H]2[C@@H](O)C[C@@]3(C)[C@@H]4C[C@H](O[C@@H]5O[C@H](CO)[C@@H](O)[C@H](O)[C@@H]5O)[C@H]5C(C)(C)[C@@H](O[C@@H]6OC[C@@H](O)[C@H](O)[C@@H]6O)CC[C@@]56C[C@@]46CC[C@]23C)O1`, the Potency entry in the test on MCC-13, in the test with MCC-26, with MKL-1, in the test on MKL-2, in the test with UISO and in the test on WaGa was “inactive” throughout. Moreover, in the test with NIH3T3, the result was inactive.

The record behind these values is PubChem BioAssay (NCATS).
